Experimental data: PubChem BioAssay (Tox21)
Inconclusive results are not listed. Calls of active or inactive are those of the source. Unless noted, calls come from the whole dose curve.

How the values were obtained:
[1] = Nuclear factor erythroid 2-related factor 2/antioxidant responsive element (Nrf2/ARE) small molecule agonists: qHTS cell viability counter screen in human keratinocytes (AID 1919968; active = well fitted curve in the direction sought with a large enough effect in the repeat runs; an effect the other way counts as inactive or inconclusive; note: nearly all actives have a fitted effect of over 55% in size; note: potency is the fitted concentration of half-maximal effect)
Outline: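 Seed 1,500 KeratinoSens cells per well, then incubate 5 h at 37 C/5% CO2. Add compounds in DMSO and incubate 23 h. Add CellTiter-Fluor, wait 1 h and read fluorescence.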

[2] = Nuclear factor erythroid 2-related factor 2/antioxidant responsive element (Nrf2/ARE) small molecule agonists: luciferase reporter gene qHTS assay in human keratinocytes (AID 1919969); note: nearly all actives have a fitted effect of over 35% in size; note: potency is the fitted concentration of half-maximal effect
[3] = biological target: KiSS-1 receptor (Homo sapiens) (UniProt Q969F8); experiment: Human kisspeptin (KISS1R) small molecule agonists, calcium flux assay in KISS1R-HEK293 cells (AID 1920064; active = well fitted curve in the direction sought with a large enough effect in the repeat runs; an effect the other way counts as inactive or inconclusive)
Chain of KiSS-1 receptor (Homo sapiens) (Q969F8 whole entry, looked up): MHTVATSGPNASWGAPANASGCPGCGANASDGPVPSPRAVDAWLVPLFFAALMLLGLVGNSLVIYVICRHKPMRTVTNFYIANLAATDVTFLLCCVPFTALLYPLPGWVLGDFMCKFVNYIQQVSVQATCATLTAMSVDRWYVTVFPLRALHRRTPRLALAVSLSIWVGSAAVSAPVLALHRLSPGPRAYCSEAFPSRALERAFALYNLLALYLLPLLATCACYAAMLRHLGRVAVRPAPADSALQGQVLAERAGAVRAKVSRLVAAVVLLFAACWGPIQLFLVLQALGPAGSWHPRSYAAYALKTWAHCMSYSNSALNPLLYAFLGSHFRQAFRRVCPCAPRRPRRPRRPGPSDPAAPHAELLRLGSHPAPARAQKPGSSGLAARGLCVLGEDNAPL
Outline: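 Cells plated and incubated 18 h; dye added, 1 h at 37 C; compounds in DMSO pinned in; signal read at 480/540 nm every second for 3 min. Each compound tested at 15 concentrations in triplicate.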

[4] = G protein-coupled receptor (GPCR) small molecule agonists, calcium flux assay: HEK293 wild type cell line counter screen (AID 1920065); note: potency is the fitted concentration of half-maximal effect
Outline: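 Counter-screen of the Tox21 10K library for non-specific calcium release: dye-loaded cells received compounds in DMSO and were monitored by kinetic fluorescence (480/540 nm, 3 min). Fifteen concentrations, run in triplicate.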

[5] = p53 small molecule agonists, cell-based qHTS assay with human liver microsomes: qHTS cell viability counter screen (AID 1963579); note: nearly all actives have a fitted effect of over 45% in size
Outline: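 In this multiplexed counter screen, the reporter plates were subsequently treated with CellTiter-Glo so that cell viability, reflected by luminescence, could be recorded for p53RE-bla cells dosed 16 h with compounds under microsomal activation (HLM and NADPH).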

[6] = p53 small molecule agonists, cell-based qHTS assay with rat liver microsomes: qHTS cell viability counter screen (AID 1963580); note: nearly all actives have a fitted effect of over 45% in size
Outline: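 In HCT-116 cells carrying a p53 response element-bla reporter, compounds were metabolically activated in situ by rat liver microsomes with NADPH over 16 h. Cell ATP content then served as the cytotoxicity measure.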

[7] = p53 small molecule agonists, cell-based qHTS assay: qHTS cell viability counter screen (AID 1963581); note: nearly all actives have a fitted effect of over 45% in size; note: potency is the fitted concentration of half-maximal effect
Outline: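 Cells: HCT-116 with p53 response element-driven beta-lactamase. Treatment: 16 h, 37 C, compounds in DMSO. Read: CellTiter-Glo luminescence after 30 min RT.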

[8] = biological target: 5-hydroxytryptamine receptor 2A (Homo sapiens) (UniProt P28223); experiment: 5-hydroxytryptamine receptor 2A (HTR2A) small molecule antagonists, cell-based qHTS assay (AID 1963586); note: nearly all actives have a fitted effect of over 45% in size; note: potency is the fitted concentration of half-maximal effect
Chain of 5-hydroxytryptamine receptor 2A (Homo sapiens) (P28223 whole entry, looked up): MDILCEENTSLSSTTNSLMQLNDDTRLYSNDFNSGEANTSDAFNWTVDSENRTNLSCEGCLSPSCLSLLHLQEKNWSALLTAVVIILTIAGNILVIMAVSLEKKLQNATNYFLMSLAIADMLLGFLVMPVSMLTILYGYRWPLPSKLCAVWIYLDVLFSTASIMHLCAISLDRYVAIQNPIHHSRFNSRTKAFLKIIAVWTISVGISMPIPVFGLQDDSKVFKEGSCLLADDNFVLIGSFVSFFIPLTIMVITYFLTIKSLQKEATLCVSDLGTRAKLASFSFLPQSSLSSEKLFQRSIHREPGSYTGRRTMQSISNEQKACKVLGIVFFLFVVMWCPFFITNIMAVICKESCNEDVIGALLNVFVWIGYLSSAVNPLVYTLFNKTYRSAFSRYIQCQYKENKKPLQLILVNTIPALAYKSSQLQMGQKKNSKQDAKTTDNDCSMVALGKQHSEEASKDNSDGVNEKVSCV
Outline: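 Antagonist-mode intracellular calcium assay: DOI (4 nM) added after 5 min compound pre-incubation at room temperature to dye-loaded HTR2A-CHO cells. Fluorescence followed for 3 min, sampled every second.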

[9] = biological target: 5-hydroxytryptamine receptor 2A (Homo sapiens) (UniProt P28223); experiment: 5-hydroxytryptamine receptor 2A (HTR2A) small molecule agonists, cell-based qHTS assay (AID 1963587); note: nearly all actives have a fitted effect of over 30% in size; note: potency is the fitted concentration of half-maximal effect
Outline: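 HTR2A-CHO cells, plated 18 h at 37 C/5% CO2, dye-loaded 1 h at 37 C; compounds in DMSO added by pin tool (agonist mode). Intracellular calcium flux read as kinetic fluorescence on FDSS over 2 min at 1 s intervals.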

[10] = biological target: Muscarinic acetylcholine receptor M1 (Homo sapiens) (UniProt P11229); experiment: Cholinergic receptor muscarinic 1 (CHRM1) small molecule antagonists, cell-based qHTS assay (AID 1963588); note: nearly all actives have a fitted effect of over 40% in size
Chain of Muscarinic acetylcholine receptor M1 (Homo sapiens) (P11229 whole entry, looked up): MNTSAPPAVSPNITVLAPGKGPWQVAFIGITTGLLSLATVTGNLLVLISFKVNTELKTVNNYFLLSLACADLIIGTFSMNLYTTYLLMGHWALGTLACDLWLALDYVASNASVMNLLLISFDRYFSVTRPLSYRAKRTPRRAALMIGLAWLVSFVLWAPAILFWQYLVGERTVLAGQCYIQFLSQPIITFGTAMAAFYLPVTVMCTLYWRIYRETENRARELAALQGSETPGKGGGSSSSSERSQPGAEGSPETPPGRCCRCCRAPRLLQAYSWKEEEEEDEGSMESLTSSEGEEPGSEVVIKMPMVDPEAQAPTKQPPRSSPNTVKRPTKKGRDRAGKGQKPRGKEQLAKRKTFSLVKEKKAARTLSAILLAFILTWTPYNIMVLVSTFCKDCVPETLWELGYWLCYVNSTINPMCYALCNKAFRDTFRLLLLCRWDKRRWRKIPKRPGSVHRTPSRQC
Outline: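 CHRM1-CHO calcium-flux assay, antagonist mode. Cells were seeded 18 h, dye-loaded 1 h at 37 C and given compound for 5 min at RT, then acetylcholine was added at 50nM. FDSS fluorescence was read 3 min; 15 concentrations, three runs.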

[11] = biological target: Muscarinic acetylcholine receptor M1 (Homo sapiens) (UniProt P11229); experiment: Cholinergic receptor muscarinic 1 (CHRM1) small molecule agonists, cell-based qHTS assay (AID 1963589); note: nearly all actives have a fitted effect of over 35% in size
Outline: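 Agonist-mode qHTS in CHO cells stably carrying human muscarinic M1. Intracellular calcium is tracked by fluorescence every second after compound transfer; each compound runs at 15 concentrations in three independent runs.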

[12] = cAMP Responsive Elements (CRE) small molecule agonists, cell-based qHTS assay (AID 1963590)
Outline: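 Agonist mode qHTS in CRE-bla HEK 293T cells: compounds dosed from DMSO for 3 h at 37 C/5% CO2, followed by LiveBLAzer B/G FRET substrate for 2 h at room temperature.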

[13] = biological target: Beta-2 adrenergic receptor (Homo sapiens) (UniProt P07550); experiment: Adrenergic beta2 receptor (ADRB2) small molecule antagonists, cell-based qHTS assay (AID 1963592); note: series mostly up to about 92 µM; nearly all actives have a fitted effect of over 50% in size
Chain of Beta-2 adrenergic receptor (Homo sapiens) (P07550 whole entry, looked up): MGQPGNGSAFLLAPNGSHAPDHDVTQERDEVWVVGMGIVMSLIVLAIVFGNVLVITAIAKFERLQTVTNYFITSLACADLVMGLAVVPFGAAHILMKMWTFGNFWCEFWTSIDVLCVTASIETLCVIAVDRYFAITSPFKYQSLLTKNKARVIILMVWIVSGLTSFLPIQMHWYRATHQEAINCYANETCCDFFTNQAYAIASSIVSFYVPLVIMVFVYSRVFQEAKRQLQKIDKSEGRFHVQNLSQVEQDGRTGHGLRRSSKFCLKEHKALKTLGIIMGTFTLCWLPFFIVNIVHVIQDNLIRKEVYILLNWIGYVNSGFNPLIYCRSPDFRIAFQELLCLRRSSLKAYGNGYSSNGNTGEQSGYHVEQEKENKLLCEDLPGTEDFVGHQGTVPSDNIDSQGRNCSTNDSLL
Outline: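 Cells (CHO, stable ADRB2 overexpression) incubated 18-20hr at 37C; compounds added from DMSO; agonist mix (1nM isoproterenol, 100uM IBMX, 25uM Ro-20-1724) added; 0.5hr RT; d2-cAMP and anti-cAMP-cryptate added; 1hr RT; 665/615 nm read.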

[14] = biological target: D(2) dopamine receptor (Homo sapiens) (UniProt P14416); experiment: Dopamine D2 receptor (DRD2) small molecule agonists, cell-based qHTS assay (AID 1963594); note: nearly all actives have a fitted effect of over 35% in size
Chain of D(2) dopamine receptor (Homo sapiens) (P14416 whole entry, looked up): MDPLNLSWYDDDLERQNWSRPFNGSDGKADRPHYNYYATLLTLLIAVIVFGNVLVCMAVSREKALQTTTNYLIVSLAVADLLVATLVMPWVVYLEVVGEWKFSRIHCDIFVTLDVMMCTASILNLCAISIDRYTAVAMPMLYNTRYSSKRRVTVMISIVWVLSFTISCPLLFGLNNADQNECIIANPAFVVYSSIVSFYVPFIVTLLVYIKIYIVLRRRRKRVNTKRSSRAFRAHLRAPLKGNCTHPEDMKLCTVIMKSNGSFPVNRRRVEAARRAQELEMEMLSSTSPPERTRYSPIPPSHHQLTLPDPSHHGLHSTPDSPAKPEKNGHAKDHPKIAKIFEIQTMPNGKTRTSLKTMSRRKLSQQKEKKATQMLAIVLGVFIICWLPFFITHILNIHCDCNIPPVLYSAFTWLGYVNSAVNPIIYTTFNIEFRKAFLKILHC
Outline: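 HEK293 cells stably expressing DRD2 were cultured 24 h at 37 C, then given Ro20-1724 (0.1 mM final) and compounds for 10 min at room temperature. NKH477 (200nM) was then added for 30 min. cAMP was read by HTRF.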

[15] = biological target: D(2) dopamine receptor (Homo sapiens) (UniProt P14416); experiment: Dopamine D2 receptor (DRD2) small molecule antagonists, cell-based qHTS assay (AID 1963595; active = well fitted inhibition curve with a large enough effect in the signal ratio in the repeat runs, with a control signal flat; the % refers to the signal ratio; note: potency is the fitted concentration of half-maximal effect)
Outline: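 HEK293 cells stably expressing DRD2 were preincubated with 0.1 mM Ro20-1724, then with compound for 10 min at room temperature. Cells were stimulated with 200 nM NKH477 plus 12 nM quinpirole for 30 min, and cAMP was read by HTRF.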

[16] = biological target: Gonadotropin-releasing hormone receptor (Homo sapiens) (UniProt P30968); experiment: Human gonadotropin-releasing hormone receptor (GnRHR) small molecule agonists, calcium flux assay in GnRHR-HEK293 cells (AID 1920063); note: nearly all actives have a fitted effect of over 35% in size
Chain of Gonadotropin-releasing hormone receptor (Homo sapiens) (P30968 whole entry, looked up): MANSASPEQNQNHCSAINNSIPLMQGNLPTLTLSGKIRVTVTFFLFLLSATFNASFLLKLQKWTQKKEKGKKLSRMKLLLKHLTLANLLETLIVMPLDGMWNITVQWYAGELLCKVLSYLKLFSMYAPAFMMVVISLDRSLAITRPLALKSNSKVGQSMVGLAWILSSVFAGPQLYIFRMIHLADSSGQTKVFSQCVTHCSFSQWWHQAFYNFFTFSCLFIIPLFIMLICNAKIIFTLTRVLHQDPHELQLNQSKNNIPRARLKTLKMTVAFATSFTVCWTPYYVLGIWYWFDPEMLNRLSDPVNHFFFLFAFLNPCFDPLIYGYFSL
Outline: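 Cells: HEK293 stably expressing human GnRHR. Steps: overnight (18 h) culture, 1 h calcium dye loading at 37 C, compound addition, kinetic fluorescence read at 480/540 nm. Each compound tested at 15 concentrations in triplicate.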

[17] = p53 small molecule agonists, cell-based qHTS assay with human liver microsomes (AID 1963577);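 note: p53 response element beta-lactamase reporter cells with liver microsomes plus NADPH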
Outline: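 16 h, 37 C exposure of p53RE-bla cells to compounds with human liver microsomes and NADPH (0.5 mg/mL final each); detection via LiveBLAzer mixture, 2 h dark at room temperature.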

[18] = p53 small molecule agonists, cell-based qHTS assay with rat liver microsomes (AID 1963578)
Outline: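 With rat liver microsomes and NADPH present (0.5 mg/mL final each), p53RE-bla cells are treated with compound for 16 h at 37 C. LiveBLAzer detection mixture is then applied for 2 h at room temperature in the dark.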

[19] = p53 small molecule agonists, cell-based qHTS assay (AID 1963582; active = well fitted activation curve with a large enough effect in the signal ratio in the repeat runs, not every such curve was filed as active; the % refers to the signal ratio)
Outline: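 Quantitative HTS in p53RE-bla cells: after a 5 h settling period, compounds delivered in DMSO were left on cells for 16 h at 37 C, and reporter induction was measured as fluorescence following 2 h substrate loading.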

[20] = cAMP Responsive Elements (CRE) small molecule antagonists, cell-based qHTS assay (AID 1963591; active = well fitted inhibition curve with a large enough effect in the signal ratio in the repeat runs, not every such curve was filed as active; the % refers to the signal ratio)
Outline: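 Antagonist mode: test compounds are co-incubated with the adenylyl cyclase activator NKH477 (0.25 uM final) on CRE-bla HEK293T cells for 3 h at 37 °C, followed by LiveBLAzer substrate loading.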

Measured: Potency

Nc1cc2c3c(c1)C(c1ccccc1)=N[C@@H](NC(=O)c1cccnc1)C(=O)N3CC2
not listed: [16] | [17] | [18] | [19] | [20]
inactive: all other assays above

C=CCc1ccc(OC(=O)Cc2ccccc2)c(OC)c1
not listed: [2] | [13] | [20]
inactive: all other assays above

COc1nn(C(=O)NS(=O)(=O)c2ccccc2OC(F)(F)F)c(=O)n1C
not listed: [9] | [11] | [16] | [17] | [18] | [19]
inactive: all other assays above

NNC(=O)c1cccnc1
not listed: [2] | [20]
inactive: all other assays above

C=CC(=C)C
not listed: [3] | [7] | [16] | [17] | [18]
inactive: all other assays above

FC(Cl)(Cl)C(F)(Cl)Cl
not listed: [16] | [17] | [18] | [19]
inactive: all other assays above

c1ccc2nc(N3CCNCC3)ccc2c1
inactive: [1] | [2] | [3] | [4] | [6] | [10] | [13] | [14] | [15]
active: [8] 0.0033 µM | [9] 0.0048 µM

[O]=[Cd]
not listed: [2]
inactive: all other assays above

ClCBr
not listed: [8] | [11] | [12] | [16] | [17] | [18] | [19]
inactive: all other assays above

COc1cc(CC#N)cc(OC)c1OC
not listed: [3] | [8] | [15] | [16] | [20]
inactive: all other assays above

C=CCC1=C(C)C(OC(=O)C2C(C=C(C)C)C2(C)C)CC1=O (stereo not drawn)
active: [1] 34.4 µM | [2] 23 µM | [7] 28.9 µM | [15] 57.8 µM
inactive: [3] | [4] | [18] | [9] | [13]

CC(C)COP(=O)(OCC(C)C)OCC(C)C
not listed: [2] | [20]
inactive: all other assays above

N#CC(C#N)=NNc1cccc(Cl)c1
active: [1] 8.63 µM | [2] 7.7 µM | [4] 2.45 µM
not listed: [3] | [5] | [6] | [7] | [12] | [16] | [20]
inactive: all other assays above
